# Measurements from PubChem BioAssay (NCI).
# This is part of a sample that, as a whole, favours compounds with a hit. Of some 83,000 tested, about 20% had one in any assay.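 Growth was measured after 48 h exposure to one concentration of compound in 96-well plates. Values under 10 count as active.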 Unmarked numbers belong to inactive results. The source made the active and inactive calls.
# Assays:
# Experiment in all cases: NCI-60 one-dose screen, 48 h (100 = growth as untreated, 0 = no growth, -100 = all killed)
# Conditions in all cases: 10 µM unless noted
# RPMI-8226 leukemia = tested on: RPMI-8226 leukemia
# OVCAR-8 ovarian = tested on: OVCAR-8 ovarian
# OVCAR-5 ovarian = tested on: OVCAR-5 ovarian
# OVCAR-4 ovarian = tested on: OVCAR-4 ovarian
# SK-OV-3 ovarian = tested on: SK-OV-3 ovarian
# IGROV1 ovarian = tested on: IGROV1 ovarian
# OVCAR-3 ovarian = tested on: OVCAR-3 ovarian
# HS 578T breast = tested on: HS 578T breast
# NCI/ADR-RES ovarian = tested on: NCI/ADR-RES ovarian
# T-47D breast = tested on: T-47D breast
# BT-549 breast = tested on: BT-549 breast
# MDA-MB-435 melanoma = tested on: MDA-MB-435 melanoma
# SW-620 colon = tested on: SW-620 colon
# MCF7 breast = tested on: MCF7 breast
# HCT-116 colon = tested on: HCT-116 colon
# HCC-2998 colon = tested on: HCC-2998 colon
# KM12 colon = tested on: KM12 colon
Compound,growth (RPMI-8226 leukemia),growth (OVCAR-8 ovarian),growth (OVCAR-5 ovarian),growth (OVCAR-4 ovarian),growth (SK-OV-3 ovarian),growth (IGROV1 ovarian),growth (OVCAR-3 ovarian),growth (HS 578T breast),growth (NCI/ADR-RES ovarian),growth (T-47D breast),growth (BT-549 breast),growth (MDA-MB-435 melanoma),growth (SW-620 colon),growth (MCF7 breast),growth (HCT-116 colon),growth (HCC-2998 colon),growth (KM12 colon)
CC(=O)c1cnc(-c2ccccc2)nc1CBr,37.7%,89.3%,96.3%,79.7%,105%,89.2%,30.1%,89%,92.2%,38.5%,70.3%,86.4%,39.6%,52.2%,28.4%,99.8%,95.2%
CS(=O)(=O)O[C@@H]1C(=O)N(c2cc3c4ccccc4ccc3c3ccccc23)[C@H]1c1ccc(F)cn1,19.8%,27.4%,58.3%,66.5%,41.7%,51.7%,-12.7% (active),7.01% (active),20.2%,32.5%,44.6%,-26% (active),22.5%,21.6%,14.3%,60.1%,23%
O=C1Nc2ccc(Cl)cc2/C1=N/c1nc(-c2ccc(F)cc2)cs1,8.37% (active),45.3%,75%,32.2%,56.4%,25.6%,39.2%,38.5%,79.8%,25.3%,55.4%,9.56% (active),27.7%,12.5%,28.4%,42.2%,28.2%
O=c1[nH]nc(-c2ccccc2)c2sc(NC(=S)Nc3ccc(Cl)cc3)nc12,87.8%,89.6%,98.6%,91.6%,62.3%,94.2%,97.5%,102%,95.3%,59%,92.6%,103%,98.1%,74.9%,87.8%,107%,90%
COC(=O)/C=C/c1cc(OC)c2c(c1)[C@@H](C(=O)OC)[C@H](c1ccc(OC)c(OC)c1)O2,12.6%,30.8%,77%,42.6%,66.8%,43.2%,-15.8% (active),37.5%,16.6%,33.1%,36.7%,-42.3% (active),30.4%,19.6%,15.9%,59.5%,27.6%
O=C(Nc1ccc2ncnc(Nc3cccc(C(F)(F)F)c3)c2c1)c1cccs1,40.8%,49.9%,63.9%,33.1%,83.7%,32.7%,29.1%,103%,55.7%,32.3%,71.8%,63.3%,27.7%,32.2%,38.3%,62.8%,49.6%
Cc1nc2sc(C(=O)Nc3ccccc3Cl)c(N)c2cc1C(C)O (centres undefined),88.1%,95%,97.8%,97.9%,78.7%,92.9%,88.8%,88.1%,71.7%,86.4%,78.8%,5.06% (active),57.6%,48.6%,67.8%,84.5%,56.1%
O=C(CSC(=S)N1CCCCC1)Nc1ccccc1,84.6%,99.4%,106%,109%,106%,103%,107%,106%,102%,81.7%,101%,110%,102%,99.8%,92.4%,98.2%,95.8%
C(=C\c1cn(-c2ccccc2)nc1-c1ccccc1)/c1nnc(-c2c[nH]c3ccccc23)o1,40.8%,35.2%,93.3%,47.9%,91.8%,59.2%,20.9%,44.7%,51.8%,55.5%,81%,49%,45.8%,34.3%,24.7%,97.3%,37.9%
COc1cc(/C=C/CO)cc(OC)c1O[C@@H]1O[C@H](CO)[C@@H](O)[C@H](O)[C@H]1O,99.3%,98.8%,92.4%,100%,100%,104%,108%,96.4%,106%,93.1%,104%,102%,94%,93.2%,95.8%,102%,105%
CC(C)(C)CC(C)(C)Cc1ccc(OCCOCC[N+](C)(C)Cc2ccccc2)cc1,-53.4% (active),22.8%,74%,7.03% (active),46.9%,-16.7% (active),0.137% (active),26.3%,99.9%,0.793% (active),-16% (active),-23.9% (active),30.2%,12.9%,20.8%,-10% (active),-52.6% (active)
C#C[C@@]1(O)[C@@H](CO)O[C@@H](n2cc(Cl)c3c(N)ncnc32)[C@@H]1O,-5.63% (active),-23% (active),16.1%,-4.32% (active),-10.3% (active),-17.5% (active),-10.1% (active),5.45% (active),-1.89% (active),-12.9% (active),-32.9% (active),-12.3% (active),2.67% (active),-40.6% (active),4.58% (active),-33.8% (active),1.42% (active)
COc1cc(NC(=O)Nc2cnc(Nc3ccc(N4CCOCC4)cc3)nc2Oc2ccc(C(F)(F)F)cc2)cc(OC)c1,92.5%,100%,116%,111%,104%,104%,110%,99.4%,104%,98.4%,111%,107%,107%,101%,104%,104%,103%
C=C1C(=O)O[C@H]2[C@H]1CC/C(COC(=O)NCc1nc3ccccc3[nH]1)=C\CC[C@@]1(C)O[C@@H]21,34.7%,93.6%,130%,82.7%,101%,62.7%,22%,102%,99.4%,43.4%,86.7%,63.1%,25.2%,36.5%,47.5%,104%,99.3%
CC(=O)c1ccc(NC(=O)CSc2nnc(-c3cc(-c4ccc(Cl)cc4)nc4ccccc34)o2)cc1,25.5%,82%,96.7%,71.1%,90.1%,92.7%,107%,110%,83.2%,79.1%,79.7%,85.5%,75.6%,55.8%,20.8%,101%,89.3%
Nc1c(C(=O)Nc2cccc3ccccc23)sc2nc3c(cc12)CCCCC3,24.9%,21.4%,44.1%,56.6%,29.1%,44.3%,-25.2% (active),30%,20.3%,46.7%,12.6%,-32.2% (active),24.3%,17.7%,8.52% (active),33.1%,22.8%
S=c1ssnc1-c1cc2ccccc2o1,21.4%,86%,105%,83.2%,85.7%,-54% (active),80.4%,61.9%,78%,64.5%,103%,57%,71.5%,65.5%,59.5%,98.3%,81.6%
